# Reference: publication PMC7819943, “Rice protein-binding microarrays: a tool to detect cis-acting elements near promoter regions in rice”
# Whole data set: some 68,000 sequences, median “fluorescence intensity (a.u.)” near 9,100, cut for the highest 2% near 16,000. Many of the other results were omitted from the sample, so the highest values are more common in it than they were.
# Target: OsWRKY34 (Oryza sativa, UniProt Q0JBA9 1-250)
# Test: protein-binding microarray (RPBM); PBS, 2% BSA, 51.3 ng/ul salmon testes DNA, 50 uM zinc acetate, 200 nM TF, 25 C, 1 h; high values mean tight binding
# Details: protein: recombinant; tags: N-terminal polyhistidine and DsRed monomer fusion (pET32a); label: CyDye5-dUTP incorporated in the synthesized complementary strand; 3' TTTTT single-stranded linker to array surface; dsDNA, one strand shown
# Summary of the method: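 Polyhistidine-tagged DsRed fusions of transcription factors, joined at the N-terminus, were expressed in E. coli BL21-CodonPlus and isolated on Ni–NTA. They were incubated at 200 nM for 1 h at 25 °C on a custom Agilent array, double-stranded and BSA-blocked, in PBS with 2% BSA, salmon testes DNA and 50 µM zinc acetate. The binding signal is per-feature fluorescence intensity (arbitrary units) read on an Axon 4000B scanner after washing.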
# OsWRKY34, sequence (Q0JBA9 entry or part of it): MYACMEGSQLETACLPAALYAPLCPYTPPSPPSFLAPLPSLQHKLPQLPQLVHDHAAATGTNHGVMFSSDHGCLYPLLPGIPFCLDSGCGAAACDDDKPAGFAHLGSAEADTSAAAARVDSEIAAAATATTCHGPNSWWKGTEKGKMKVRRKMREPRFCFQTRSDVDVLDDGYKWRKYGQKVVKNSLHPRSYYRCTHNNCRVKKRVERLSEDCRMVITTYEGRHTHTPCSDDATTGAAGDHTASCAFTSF
row,Sequence,binding signal
1,TTTTGGGGTGGGTTTTGGTATCTGATGCTTACGGGCATCTCGGAGTCACCTAGTGCAG,18100 fluorescence intensity (a.u.)
2,AGGACGATGGGCGCGATGGGATTTGTTCTTGACTGTTTTACGGAGTCACCTAGTGCAG,12000 fluorescence intensity (a.u.)
3,GATCCGACTCCTACTTCTAACGTAGATTTTCGGCCTTTATCGGAGTCACCTAGTGCAG,8370 fluorescence intensity (a.u.)
4,CCAGTTTGTATCTCATGTATTGGGCCTCGAAATCTGGTATCGGAGTCACCTAGTGCAG,12200 fluorescence intensity (a.u.)
5,ATCATCGTTCACCCGCATTTCATCTACTTCAATCTACATTCGGAGTCACCTAGTGCAG,9810 fluorescence intensity (a.u.)
6,TTACCTCGCGTACCCTCGCACCCGTCTCCCGCAGACAGATCGGAGTCACCTAGTGCAG,8480 fluorescence intensity (a.u.)
7,AGACAAACTCTGGTTTCCGTGTCCAACGTTTGACCGTTCGCGGAGTCACCTAGTGCAG,11300 fluorescence intensity (a.u.)
8,TTCGGTTGGGTGGAGGAAGCGCGGGTGAAAAAGGTGGGGACGGAGTCACCTAGTGCAG,10600 fluorescence intensity (a.u.)
9,ATGAAATGTTTGTCATTTCTGGTGGGGCTGTTAGTTAATTCGGAGTCACCTAGTGCAG,9970 fluorescence intensity (a.u.)
10,GGGAGGGAGAGGAGGCGGAGGAGGAGGAGGTGGAGGAGTACGGAGTCACCTAGTGCAG,8610 fluorescence intensity (a.u.)
11,GTGAGGTGGGGTGGTGTGGCTTCTGCTGCTGCTGCTACTGCGGAGTCACCTAGTGCAG,15100 fluorescence intensity (a.u.)
12,GCCTCCGCCGCCGCCGCCGCCGCCGCGTCGTCTCCGACCGCGGAGTCACCTAGTGCAG,9710 fluorescence intensity (a.u.)
13,CTTTTTATTACCGGTGTTTCGCTTTGGACCACCCTTCAACCGGAGTCACCTAGTGCAG,9170 fluorescence intensity (a.u.)
14,AGACGTATTCCTGTATCCGCCTATCCGTATCTTGGTATCACGGAGTCACCTAGTGCAG,8300 fluorescence intensity (a.u.)
15,CAGCAGCGGCGGCGGCGGCGGCGGCGGGGTGGTGGAACCTCGGAGTCACCTAGTGCAG,9080 fluorescence intensity (a.u.)
16,CGGTGTTGGGATCGGGTTTGGAGGTGGTAAGGGTGGTGGTCGGAGTCACCTAGTGCAG,10600 fluorescence intensity (a.u.)
17,TGACACCGTTGACTTTTCGACCAATGTTTGACCATTCGTTCGGAGTCACCTAGTGCAG,24400 fluorescence intensity (a.u.)
18,CCTTCCGTTTGACACTGTTGACTTTTTTAAATATGTTTGACGGAGTCACCTAGTGCAG,16100 fluorescence intensity (a.u.)
19,CTGGTGGTCGGTTCAGTCGGGCGGGCGGGCGGGCTCACCGCGGAGTCACCTAGTGCAG,22800 fluorescence intensity (a.u.)
20,CCTATTTTTGATGTTCCGGATTTTTTCTTTGCGGCCAAAACGGAGTCACCTAGTGCAG,11700 fluorescence intensity (a.u.)
21,TCAGCAATCTCTCTTTCTACTAGGGTCTCTTCTACCAGCGCGGAGTCACCTAGTGCAG,8070 fluorescence intensity (a.u.)

row,Sequence,binding signal
1,GCTAGCTGGATTGGTGGGTGGGCGCGTCAAGAAGGGGATGCGGAGTCACCTAGTGCAG,9830 fluorescence intensity (a.u.)
2,GTATTGCAATTTTTTTTTGTTTGTGTTGTATCTGTTCTCTCGGAGTCACCTAGTGCAG,8110 fluorescence intensity (a.u.)
3,ACGCGCGCTACATTCTCCACCTCTCCACCATTCCAAACTGCGGAGTCACCTAGTGCAG,9850 fluorescence intensity (a.u.)
4,TGTTGTTGCCGGAATGTGTGTGTGTGCGTGTGTGTGTGTGCGGAGTCACCTAGTGCAG,8720 fluorescence intensity (a.u.)
5,TGGTGGTGGTGGTGGCTGTAGTGTGGAGGTGGTGGGGAGTCGGAGTCACCTAGTGCAG,16700 fluorescence intensity (a.u.)
6,TACACCGTCCCAACCGGCTTTGTTTGACTTGTCCGACCAGCGGAGTCACCTAGTGCAG,8330 fluorescence intensity (a.u.)
7,AATTCAAATTCATACTGTTCAAACAAAGTCATATAGAAAACGGAGTCACCTAGTGCAG,28600 fluorescence intensity (a.u.)
8,GTCACTTCTCCTTTTTTTTTGGCATGCAATAGACTTCCTTCGGAGTCACCTAGTGCAG,8780 fluorescence intensity (a.u.)
9,GAGGAGGGGAGAAACGGGAGGTTGGTGGTGGTGGTGGAGGCGGAGTCACCTAGTGCAG,15200 fluorescence intensity (a.u.)
10,GGCCCCACGTTTCATCCTCACGACCGTGTCCAACCCAGGGCGGAGTCACCTAGTGCAG,10300 fluorescence intensity (a.u.)
11,GAATTATTAGGGAGAAAGGAGTTGCAGGGTGGGGATTGTTCGGAGTCACCTAGTGCAG,8330 fluorescence intensity (a.u.)
12,GTCCGCATCTCATCCTTCCGCAAGTCCGTATCTCATCCCTCGGAGTCACCTAGTGCAG,10400 fluorescence intensity (a.u.)
13,CTCTCTCCAATCTCCATCTCTCTGTCTGATTTGTAATCTTCGGAGTCACCTAGTGCAG,16500 fluorescence intensity (a.u.)
14,ATCTGGTCTGCAGGTATTTTCTTTGTATTGTATATTTCTACGGAGTCACCTAGTGCAG,10000 fluorescence intensity (a.u.)
15,TCTTAGACGGTCCTGACTCGAGGCCCATATATATGCTGGGCGGAGTCACCTAGTGCAG,19900 fluorescence intensity (a.u.)
16,CCTTAGTCAGCCTCTGCTTCTGCTCCGTGCTCGCCGGCGCCGGAGTCACCTAGTGCAG,12600 fluorescence intensity (a.u.)
17,GTTATGGGTTTGATTTTTTTTCGTTTAGAAAGTTATGGGTCGGAGTCACCTAGTGCAG,9220 fluorescence intensity (a.u.)
18,CCTTGGGCTGTTTTACCATGGTTTTTGCACACGTGGATGACGGAGTCACCTAGTGCAG,10100 fluorescence intensity (a.u.)
19,TCTCCTTGATTCCCGCTTCTCACACGCATTATTTGTTTCACGGAGTCACCTAGTGCAG,18500 fluorescence intensity (a.u.)
20,TTTGGTTGCTTGCCTTCTTTATCGGCAAAATTTGCTATAGCGGAGTCACCTAGTGCAG,8970 fluorescence intensity (a.u.)
21,TTACTCTACTCATTTAGCTTTTGGTTGGTTGGTTCCCTTCCGGAGTCACCTAGTGCAG,14400 fluorescence intensity (a.u.)

row,Sequence,binding signal
1,AACCTCCAACCTTTTAATTTCTCACGCGACCATGCACGACCGGAGTCACCTAGTGCAG,8820 fluorescence intensity (a.u.)
2,CTATCGCCACCTTTTGCCTTGATTTCTCCTTATTGCTAAACGGAGTCACCTAGTGCAG,14600 fluorescence intensity (a.u.)
3,TCTCTTCCTTGCTGTGGTGGCGGCGGGCGGGAGGGCGGCGCGGAGTCACCTAGTGCAG,35000 fluorescence intensity (a.u.)
4,GCAGCTCTACTGTTTTCCGCTTCCATCTTCTTCCTTTCTTCGGAGTCACCTAGTGCAG,16700 fluorescence intensity (a.u.)
5,GCAACGGGGAGGTGGGCGGAGGTGCGGCGCGGCGGCGGGCCGGAGTCACCTAGTGCAG,10300 fluorescence intensity (a.u.)
6,ATTTTATCCAACGTTTGACCATTCGTCTTATATAAAATATCGGAGTCACCTAGTGCAG,9960 fluorescence intensity (a.u.)
7,GCCTACTCCTACTTGTACATACTTGCTTTTTTTTTTTTTCCGGAGTCACCTAGTGCAG,17500 fluorescence intensity (a.u.)
8,ATCCCAATCCATGATCCAGCCATTCATCATCTGCATATATCGGAGTCACCTAGTGCAG,9790 fluorescence intensity (a.u.)
9,TTTCGTGATTTTCCCCGGTTGGCCACTACTTTTGCGATTTCGGAGTCACCTAGTGCAG,9570 fluorescence intensity (a.u.)
10,CTTGGGCGTCTTGTGTTTGTGGGTGAGGTAGCCAGCTGCCCGGAGTCACCTAGTGCAG,9910 fluorescence intensity (a.u.)
11,GTGGAATCGTTCGTTCTTGACTTCACCTACCAAGATTTGCCGGAGTCACCTAGTGCAG,8640 fluorescence intensity (a.u.)
12,GTCTCATTCTTCTTATTTCCATTTTTTTTTTCTCTCAAAACGGAGTCACCTAGTGCAG,11100 fluorescence intensity (a.u.)
13,ACGGTTGTGTATTTCATAGTAGGGTGTAAATGTACGCTGACGGAGTCACCTAGTGCAG,8030 fluorescence intensity (a.u.)
14,TACATTGTTAGTACTGTTTGGTGTAACTATTTTTTTATAACGGAGTCACCTAGTGCAG,8180 fluorescence intensity (a.u.)
15,ACATACCTCGTGCGGCCAGTCGCCTGTTACAAACTCCATTCGGAGTCACCTAGTGCAG,8270 fluorescence intensity (a.u.)
16,GGCTGGGCTTTTTGGGCTTTCTTTGATCTATATTTTGAGACGGAGTCACCTAGTGCAG,18200 fluorescence intensity (a.u.)
17,ACCCATTACAACCCTGTAGTACATGCCACACCGTTTGACACGGAGTCACCTAGTGCAG,10800 fluorescence intensity (a.u.)
18,CGCCGCCGCCGCCGCCGCCGCGCTCGCTCGCTCGCTTCTTCGGAGTCACCTAGTGCAG,10200 fluorescence intensity (a.u.)
19,GGTGGTGGTGGTGGTGGTGGTGGTGTAGGAGGAGGAGGAGCGGAGTCACCTAGTGCAG,27600 fluorescence intensity (a.u.)
20,AAACCATTTTTTTTATCTATTATCCTTTGACTGTTTAATTCGGAGTCACCTAGTGCAG,10500 fluorescence intensity (a.u.)
21,GGAATCTGGGAGGTGGGTGGGCCCCACGGCGGAGACTCCGCGGAGTCACCTAGTGCAG,17200 fluorescence intensity (a.u.)

row,Sequence,binding signal
1,CTTCTCTCCTCTCCGCTGTGGTTTCTTGCTGGTTCTTGGACGGAGTCACCTAGTGCAG,10400 fluorescence intensity (a.u.)
2,CCGGGGCCGGCAGCGGCGGGCGGGCGGGCTCGAGCGGTGGCGGAGTCACCTAGTGCAG,9020 fluorescence intensity (a.u.)
3,CTCACCTACCGCATCTGTGTTCCTTTTGCTTTCTTTCTTTCGGAGTCACCTAGTGCAG,18100 fluorescence intensity (a.u.)
4,TTTAGACTTCTTCCAACTGGAATGCGTTTGACCCTAACCACGGAGTCACCTAGTGCAG,8180 fluorescence intensity (a.u.)
5,ATTGTGGACTGTTTGACCTCCAGTTTGGACTGTAGGAATTCGGAGTCACCTAGTGCAG,8060 fluorescence intensity (a.u.)
6,GGTTTCCGTGGTGGGCCGGTTTGGGCTTTTCTTTTTTACACGGAGTCACCTAGTGCAG,18500 fluorescence intensity (a.u.)
7,GCCATATTATTTTTCCTTTGTCCTAATTAATGTTAGAAATCGGAGTCACCTAGTGCAG,9440 fluorescence intensity (a.u.)
8,CCGCCGCCGCTCGCCGCCGCATTGCGTTACTCGAGCTCGCCGGAGTCACCTAGTGCAG,8710 fluorescence intensity (a.u.)
9,CCTCTCCCTACTACTGTCGTATCGTCTCCTACCTCGCCTCCGGAGTCACCTAGTGCAG,8340 fluorescence intensity (a.u.)
10,CCTCCTAGTTCCCTCGGCATGCAGACGATCTGCCAGTTTACGGAGTCACCTAGTGCAG,11700 fluorescence intensity (a.u.)
11,AAAATCTGTCATCGTCGTATCATGCATGTCGAATGTTTTGCGGAGTCACCTAGTGCAG,8380 fluorescence intensity (a.u.)
12,GGTGGCGTGCAGGGTGGAGCGGGAGGGCGGCGGCGGGTGGCGGAGTCACCTAGTGCAG,17300 fluorescence intensity (a.u.)
13,GGTGAGGTGGTGGTGGTGGTGGTCGGGAAGTGGCGGCGCCCGGAGTCACCTAGTGCAG,16100 fluorescence intensity (a.u.)
14,ACGCGGGGATGGATGATGGTGGTGGCGGCGAGGGGATGATCGGAGTCACCTAGTGCAG,9170 fluorescence intensity (a.u.)
15,AAAAAGAGTTCTCTTCTTCACTTCTACTCTTCACAACTTTCGGAGTCACCTAGTGCAG,9410 fluorescence intensity (a.u.)
16,AGGGAGGGAGGGAGGAGGAAGGAGGACTGACATGTGGGCCCGGAGTCACCTAGTGCAG,9250 fluorescence intensity (a.u.)
17,CCTCTCTGATTCGTCACCGCCACCGCCGCGTCGTCCCGCGCGGAGTCACCTAGTGCAG,9730 fluorescence intensity (a.u.)
18,TTATCAAATATTCCATCCGTCTTTTTTGATATTTTAATTTCGGAGTCACCTAGTGCAG,9840 fluorescence intensity (a.u.)
19,GATGTGTTGGCTGTCTTTGTTTTTTTTTTCCTGGTTTACCCGGAGTCACCTAGTGCAG,14000 fluorescence intensity (a.u.)
20,TTATATGATGTTGTTGACTTTTTGACAAATGTTTAATCATCGGAGTCACCTAGTGCAG,8810 fluorescence intensity (a.u.)
21,GACTAATAGCTTCAGTTTTGCATGCGATGGCCACTCAAATCGGAGTCACCTAGTGCAG,10100 fluorescence intensity (a.u.)
